mHtt clearance – clearance of mutant huntingtin inclusions, primary screen, imaging, HeLa Exon1htt(103Q)mCFP, confocal imaging; aggregate imaging; zero = plate's median compound well; inhibition, % at 1.5 µM; 47,000 tested, 0.42% active; AID 853, 2007;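 active = inhibition of aggregate fluorescence above about 70%, also judged a hit by eye on the cell image, limit read from the data, passing the limit was not always enough; inconclusive = no rule stated for this call; inactive = not judged a hit on image review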;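 note: cells exposed to compound for three days before fixation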
SK-BR-3 tox 24h – SK-BR-3 proliferation inhibitors, primary screen, cell-based, human, 24 h; SK-BR-3 viability, CellTiter-Glo ATP luminescence; hits give low values; AID 847, 2007; viability, % at 10 µM; 41,000 tested, 0.47% active;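 active = viability at or below the median of all test compounds minus 3 SD, in both replicates if run twice, cut at about 45% in these data; inconclusive = duplicate replicates that disagree with each other; inactive = viability above that cutoff in every replicate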;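 note: 100% = median untreated cell wells and 0% = median positive control drug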
Her2 expr inh – inhibitors of Her2 protein expression, primary screen, SKBR-3 cells, AlphaScreen, 66K library | Receptor tyrosine-protein kinase erbB-2 (Homo sapiens), P04626 | SKBR-3 HER2 protein level, 18-24 h; hits give low values | HER2 level % of control, % at 10 µM | 65,000 tested, 0.69% active;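 active = HER2 level under 5% of the carrier-only control; inconclusive = no clear call, values can overlap the other calls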;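 note: 100% = DMSO carrier and 0% = 500 nM PU-H71 HSP90 inhibitor; lower value means stronger loss of Her2 protein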
Target sequence (P04626 whole entry, looked up): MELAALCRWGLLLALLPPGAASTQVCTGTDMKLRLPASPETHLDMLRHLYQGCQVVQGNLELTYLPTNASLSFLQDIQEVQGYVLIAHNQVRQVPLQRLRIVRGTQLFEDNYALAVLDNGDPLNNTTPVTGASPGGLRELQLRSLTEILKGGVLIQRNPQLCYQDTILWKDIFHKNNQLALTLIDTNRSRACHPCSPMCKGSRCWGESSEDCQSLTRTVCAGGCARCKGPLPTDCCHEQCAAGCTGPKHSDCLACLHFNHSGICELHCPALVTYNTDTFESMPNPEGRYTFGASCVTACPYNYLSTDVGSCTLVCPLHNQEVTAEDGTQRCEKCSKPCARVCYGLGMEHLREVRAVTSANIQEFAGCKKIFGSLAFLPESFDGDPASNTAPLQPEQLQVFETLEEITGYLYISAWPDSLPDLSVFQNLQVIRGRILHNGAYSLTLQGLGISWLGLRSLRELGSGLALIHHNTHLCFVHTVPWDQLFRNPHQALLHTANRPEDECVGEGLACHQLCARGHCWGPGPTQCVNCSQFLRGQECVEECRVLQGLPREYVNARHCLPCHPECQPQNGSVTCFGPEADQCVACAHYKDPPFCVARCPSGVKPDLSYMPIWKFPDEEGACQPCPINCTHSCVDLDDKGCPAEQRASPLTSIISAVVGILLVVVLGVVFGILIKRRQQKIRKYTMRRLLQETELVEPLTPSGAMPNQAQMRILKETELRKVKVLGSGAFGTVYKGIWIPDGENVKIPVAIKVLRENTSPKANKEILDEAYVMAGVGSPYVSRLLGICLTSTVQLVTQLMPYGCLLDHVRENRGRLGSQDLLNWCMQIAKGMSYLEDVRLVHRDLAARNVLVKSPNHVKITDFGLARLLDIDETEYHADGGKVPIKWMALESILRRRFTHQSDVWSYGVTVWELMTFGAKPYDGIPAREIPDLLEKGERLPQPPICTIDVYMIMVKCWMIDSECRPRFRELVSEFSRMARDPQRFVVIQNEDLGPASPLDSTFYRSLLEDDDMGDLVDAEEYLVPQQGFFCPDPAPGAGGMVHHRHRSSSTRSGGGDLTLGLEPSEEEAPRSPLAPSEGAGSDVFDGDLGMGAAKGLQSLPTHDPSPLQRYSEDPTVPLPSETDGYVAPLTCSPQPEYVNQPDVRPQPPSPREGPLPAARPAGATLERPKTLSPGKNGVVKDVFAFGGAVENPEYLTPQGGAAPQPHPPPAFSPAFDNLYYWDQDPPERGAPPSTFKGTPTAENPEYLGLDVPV
Numbers without * were called inactive; ? = inconclusive; . = no result shown. Most compounds without a hit are left out; they make up all but 0.97% or so of the library.

SMILES	mHtt clearance	SK-BR-3 tox 24h	Her2 expr inh
O=C1OC2CCC1(c1ccccc1)C2 (configuration not stated)	.	139.3	108.5
COc1ccc(C(c2nnnn2Cc2ccccc2)N2CCN(C(=O)c3ccco3)CC2)cc1 (configuration not stated)	.	60.6	119.2
O=c1[nH]c(CN2CCN(CCO)CC2)nc2ccccc12	76.6*	85.1	89.7
O=C1CC(Sc2ncccn2)C(=O)N1c1ccccc1 (configuration not stated)	19.4	.	.
COc1ccc2oc(=O)c(-c3nnc(NCc4ccco4)s3)cc2c1	58.1	.	-10.6*
O=[N+]([O-])c1ccc(-c2cc(-c3ccncc3)nc3ccc4ccccc4c23)cc1	24.0	.	.
O=c1c2cnn(-c3ccc(F)cc3)c2ncn1Cc1ccccc1	-11.8	.	.
CCCCCNC(=O)C(C#N)c1nc2ccccc2nc1N1CCCC1 (configuration not stated)	7.6	74.2	-23.2*
CC(C)(C)N=C1NC(=NC(C)(C)C)c2ccccc21	.	54.5	66.4
Cc1cc(C)c2cc(CN(CCO)C(=O)Nc3ccc(F)cc3)c(=O)[nH]c2c1	.	60.9	84.0
Cc1ccc(NC(=O)CN(c2ccccc2F)S(C)(=O)=O)cc1	-33.7	92.6	82.4
CCc1ccc(C2CC(=O)N3CN(c4ccccc4)CSC3=C2C#N)cc1 (configuration not stated)	52.8	.	-17.6*
O=C(O)CC(CP(=O)(c1ccccc1)c1ccccc1)C(=O)O (configuration not stated)	0.3	.	96.8
O=C(c1n[nH]c2c1CCCC2)n1ccnc1	.	92.9	75.7
O=C(O)CC(c1ccccc1)c1ccccc1	85.7*	104.2	73.4
O=C(CCCCn1c(=O)c2ccccc2n(CC(=O)Nc2ccc(F)cc2)c1=O)NCc1ccco1	.	80.1	77.6
O=S(=O)(c1ccc(Cl)cc1)n1nnc2ccccc21	2.9	.	.
Cn1c(=O)c2c(nc(SCC(=O)NCc3ccc4c(c3)OCO4)n2Cc2ccc(Cl)cc2)n(C)c1=O	81.2*	.	.
Cc1[nH]c(-c2ccc3c(c2)OCO3)nc1C(=O)O	39.5	.	.
O=C(Cn1cnc2ccccc21)Nc1cc(C(F)(F)F)ccc1N1CCOCC1	.	.	104.2
CCOC(=O)/C=C1\SCC(=O)N1CCOc1cccc(Br)c1	.	103.8	.
S=c1[nH]nc(-c2ccncc2)n1Cc1ccco1	23.9	83.6	103.5
O=C(CN(C1CCCCC1)S(=O)(=O)c1ccc(F)cc1)NCc1ccncc1	-7.3	74.9	92.4
Cc1ccc(NC(=O)Cn2c(=O)n(CCCCC(=O)NCc3ccco3)c(=O)c3ccccc32)cc1	.	43.3*	41.4
CCOC(=O)c1ccc2nc(NC(NC(C)=O)(C(=O)OC)C(F)(F)F)sc2c1 (configuration not stated)	.	86.8	130.4
SMILES	mHtt clearance	SK-BR-3 tox 24h	Her2 expr inh
Cc1occc1C(=O)NNC(=O)Cc1ccccc1	0.0	.	.
CC(C)N1CCC2(CC1)N=C(c1ccc3c(c1)OCO3)CC(c1cc(Cl)ccc1O)N2 (configuration not stated)	-70.4	.	-18.3*
Cc1nc(N2CCC(C)CC2)c2c(C)c(C(=O)O)sc2n1	80.1*	.	117.4
CC1(C)CC(O)C(C)(C)N1O (configuration not stated)	29.8	98.8	75.2
Cc1nc(SCc2nc3ccccc3[nH]2)c2oc3ccccc3c2n1	-11.4	86.7	57.1
CCCCCN=Cc1c(C)[nH]n(-c2nc3ccccc3s2)c1=O	.	.	-20.2*
CCCCN(C(=O)Cn1nnc2ccccc21)C(C(=O)NCCOC)c1cccs1 (configuration not stated)	74.5*	.	.
CCOc1cc(C)nc(N2CCCC(C(=O)NCc3ccccc3F)C2)n1 (configuration not stated)	49.1	76.5	62.1
O=C(CCN1CCC(c2ccccc2)C1)c1cccs1 (configuration not stated)	.	146.7	-45.2*
CC1(C(=O)NC2CCCC2)CCC(=O)N1Cc1ccccc1Cl (configuration not stated)	0.7	.	.
Cc1ccc(S(=O)(=O)n2nc(-c3ccc(Cl)cc3)nc2NCc2ccco2)cc1	-3.5	84.2	106.0
Cc1cc(C)nc(N2CCCC(C(=O)NCCc3ccccc3F)C2)n1 (configuration not stated)	.	42.6*	113.7
COc1ccc(OC)c(NC(=O)CSC2=C(C#N)C(c3ccco3)C3=C(CCCC3=O)N2)c1 (configuration not stated)	.	94.3	70.6
CN(Cc1cc2ccccc2[nH]c1=O)C(=O)C1CCCCC1	.	78.6	81.8
COC(=O)c1[nH]c2ccc(Br)cc2c1NC(=O)C(C)N1CCN(C2CCCCC2)CC1 (configuration not stated)	46.1	84.9	-4.8*
CC(C)CCCC(C)NS(=O)(=O)Cc1ccccc1 (configuration not stated)	7.0	.	.
Cc1cc(C)c2cc(CN(Cc3ccco3)C(=O)NCc3ccccc3)c(=O)[nH]c2c1	.	37.1*	67.3
CCOC(=O)c1cccc(NC(=O)CSc2nnc(C)n2Cc2ccccc2)c1	4.5	.	109.4
Cc1nc(Cc2nnc(SCc3nc(N)nc(Nc4ccccc4C)n3)o2)cs1	.	36.0*	94.8
Cc1oc(-c2ccccc2)cc1C(=O)Nc1ccc(N(C)C)cc1	1.5	.	.
O=C(NCCCc1ccccc1)c1ccncc1	27.9	93.5	-5.5*
O=C1C2C3C=CC(C3=C(c3ccccc3)c3ccccc3)C2C(=O)N1Cc1ccccc1 (configuration not stated)	-60.4	.	.
Cc1ccc2nc(N3CCOCC3)c3nncn3c2c1	.	.	106.0
S=c1[nH]nc(-c2ccc(Br)cc2)n1Cc1ccco1	72.3*	81.5	113.8
COc1ccc(N2C(=O)CC(Sc3nnc(-c4ccccc4)o3)C2=O)cc1 (configuration not stated)	.	.	-18.1*
SMILES	mHtt clearance	SK-BR-3 tox 24h	Her2 expr inh
CCc1ccc(N2CSC3=C(C#N)C(c4cccs4)CC(=O)N3C2)cc1 (configuration not stated)	.	89.4	80.4
O=C(c1cccs1)N1CCC(c2ccccc2)C1 (configuration not stated)	-82.5	82.0	89.4
O=C(Nc1cccnc1)c1cnn2cccnc12	.	118.6	161.7
O=C1CC(Sc2nnc(-c3ccccc3O)o2)C(=O)N1c1ccccc1 (configuration not stated)	.	.	-12.7*
O=C(NCCCc1ccccc1)c1ccccc1	-48.4	.	.
CCOc1cccc2cc(-c3nnc(NCc4ccco4)s3)c(=O)oc12	-68.4	.	40.7
O=c1c2c3c(sc2nc2sc(CN4CCOCC4)cn12)CCCC3	-21.5	86.4	82.3
COc1ccc2c(=O)c3c(=O)n(Cc4ccco4)c(-c4ccccc4)nc3oc2c1	12.8	80.0	59.4
CCC(c1nnnn1Cc1ccc(F)cc1)N(CCCO)Cc1cc2cc3c(cc2[nH]c1=O)OCO3 (configuration not stated)	.	.	95.2
Cc1ccc(/C=N/N2CCN(Cc3cccc4ccccc34)CC2)o1	-16.1	.	.
O=C(NCc1ccc(N2CCCC2=O)cc1)Nc1ccccc1	.	97.8	57.0
CCC1(C)N(O)C(C)(C)C(c2ccc(F)cc2)=[N+]1[O-] (configuration not stated)	3.8	.	.
COc1ccc(C2=CC(c3c(C)nn(-c4ccccc4)c3Cl)n3nnnc3N2)cc1OC (configuration not stated)	.	.	43.6
CCCS(=O)(=O)N1CCCC(C(=O)N2CCC(Cc3ccccc3)CC2)C1 (configuration not stated)	.	.	123.1

Bioassay records (PubChem BioAssay)
